Measured values: PubChem BioAssay AID504334 (NMMLSC, 2011)
Several values for one entry are separate records, joined by “and”; a condition that tells them apart may be missing. Equal entries are not always repeated. Activity calls are given as the source filed them.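 Rule for the calls: active = response relative to DMSO over 150%; inconclusive = yeast strain with under 70 recorded events; inactive = the rest.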

Assay: AGP1-GFP expression modulators, hit retest, confirmation, cell-based, flow cytometry, S. cerevisiae, cherry pick set 3 (AID 504334);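 note: median GFP fluorescence per well by flow cytometry over the all cells gate; ratio of sample to mean DMSO control signal so DMSO = 100% not 0%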
Details: S. cerevisiae AGP1-GFP strain, 3 h, at 10 µM, hits give high values

Percent response vs DMSO, active:
CC1=CN2C(=N)/C(=C/c3ccc([N+](=O)[O-])o3)C(=O)N=C2S1 569%

Percent response vs DMSO, inactive:
C=CCNc1nc(N)c([N+](=O)[O-])c(Nc2cccc(Cl)c2)n1 92.1%
CCc1c(C)nc2c(OC)cccc2c1Cl 99.4%
C[n+]1cccc2c(Br)ccc([O-])c21 100%
CCCC(=O)Nn1cnc2c(c1=O)C1(CCCC1)Cc1ccccc1-2 101%
COc1ccccc1OCc1cc(C(=O)N2CCN(C)C(c3ccccc3)C2)no1 (centres undefined) 98.8%
CNc1cccc2c1C(=O)c1ccccc1C2=O 100%
COc1ccc(N/C(C)=C/C(=O)c2ccccc2)cc1 98.4%
Nn1cnc2c(c1=O)C1(CCCCC1)Cc1ccccc1-2 94.1%
COC1=C/C(=C/c2c(N)n3cc(C)sc3nc2=O)C=CC1=O 100%
O=C(Nc1cccc2ccccc12)ON=C1CCCCC1 99.8%
CC(C)Nc1ncnc2ccc(Br)cc12 99.4%
Oc1c(Cl)cc(Cl)c2cccnc12 98.8%
CCc1sc(C(=O)Nc2nc(-c3ccccn3)cs2)cc1C 111%
Cc1cccc(Nc2cc(=O)[nH]c(=O)[nH]2)c1 96.8%
O=C(N/N=C/c1ccccc1F)c1cccc2ccccc12 101%
OCCNc1ncnc2ccc(Br)cc12 101%
Oc1ccc(Cl)c2cccnc12 109%
CCN(CC)C(=O)Oc1ccnc2cc(Cl)ccc12 108%
CS(=O)(=O)c1nc(-c2ccc(F)cc2)cc(C(F)(F)F)n1 114%
COc1ccc(Nc2nc(NN)nc(C)c2[N+](=O)[O-])cc1 94.1%
Cc1ccc(C(=O)/C=C/Nc2cccc(O)c2)cc1 96.8%
Cc1nc(Nc2ccc(Br)cc2Br)c([N+](=O)[O-])c(=O)[nH]1 95.4%
Cn1cccc1C(=O)Nc1nc(-c2ccccn2)cs1 99.1%
Nc1ncnc(Nc2cc(Cl)cc(Cl)c2)c1[N+](=O)[O-] 98.8%
CCC(=O)Nn1cnc2c(c1=O)C1(CCCCC1)Cc1ccccc1-2 102%
O=C(O)CCS(=O)(=O)c1nc(-c2cccs2)cc(C(F)(F)F)n1 111%
COc1ccc(OC)c2c(=O)cc(C(=O)O)[nH]c12 102%
C=CCNc1ncnc2ccccc12 102%
Nc1c(O)ccc2c1C(=O)c1ccccc1C2=O 110%
COCCNc1nc(N)c([N+](=O)[O-])c(Nc2ccc(F)cc2)n1 101%
C/C(=N\NC(=O)c1ccccc1)c1ccccc1F 105%
CS(=O)(=O)Oc1ccc(Br)c2cccnc12 96.4%
CSc1nc(S(C)(=O)=O)nc2[nH]c(=O)[nH]c12 103%
C/C(=C\C(=O)c1ccc(Cl)cc1)Nc1ccc(Br)cc1 99.8%
Cc1cc(C)c2ccc(C(=O)O)nc2c1O 97.4%
COc1ccc(OC)c(N/C(C)=C/C(=O)c2ccccc2)c1 99.8%
COc1cccc2c(Cl)c(CCCl)c(C)nc12 99.8%
COc1ccccc1-c1cc(C(F)(F)F)nc(S(=O)(=O)CCCC(=O)NC(C)C)n1 104% and 99.8%
